Results taken from PubChem BioAssay (Tox21).
Records with an inconclusive call do not appear. Values without a mark were called inactive. Calls of active or inactive are those of the source. Calls follow the shape of the dose curve; as a rule, active = well fitted activation curve with a large enough effect in the repeat runs; inconclusive = weak or mixed curves; inactive = no such curve, though single readings can be large or run the other way.

Assay: qHTS assay for small molecules that induce genotoxicity in human embryonic kidney cells expressing luciferase-tagged ATAD5 (AID 651632); also: nearly all actives have a fitted effect of over 15% in size
Settings: HEK293T ATAD5-luciferase induction, 16 h; series mostly up to 83.3 µM; activation: at the top concentration
Excerpt: U.S. Tox21 Program National Center for Advancing Translational Sciences [NCATS] NIH Chemical Genomics Center [NCGC] U.S. Environmental Protection Agency [EPA] National Institutes of Environmental Health Sciences [NIEHS] National Toxicology Program [NTP] U.S. Food and Drug Administration [FDA] Tox21 Assay Overview: As cancer cells divide rapidly and during every cell division they need to duplicate their genome by DNA replication. The failure to do so results in the cancer cell death. Based on this concept, many chemotherapeutic agents were developed but have limitations such as low efficacy and severe side effects etc. A new cell based assay was developed to find the compounds that effectively block DNA replication either by directly damaging DNA or by inhibiting other cellular mechanisms. Enhanced Level of Genome Instability Gene 1 (ELG1; human ATAD5) protein levels increase in response to various types of DNA damage. Using a luciferase reporter-gene tagged with ATAD5, a cell-based assay [developed by Kyungjae Myung, NHGRI, NIH] was used to measure the induction of ATAD5 in human embryonic kidney cells (HEK293T). So, increase in luciferase activity can be used to identify the compounds that cause genetic stress.
Tox21 Assay Protocol Summary: For genotoxicity screening, 2,000 cells in 5 uL/well were dispensed into white, solid-bottom 1536-well plates using a Multidrop Combi (Thermo Scientific) dispenser. Following transfer of 23 nL compound or DMSO vehicle by a pin tool, the plates were incubated 16 hr at 37C and 5% CO2. 5 ul Amplite (AAT Bioquest, Inc.) was then added to each plate and following 30 min incubation at room temperature, luciferase activity was quantified on a ViewLux CCD-based plate reader.
% is scaled to controls: 0 for no effect and ±100 for the full control effect.

Structure (SMILES) | outcome | activation
Nc1ccc(-c2ccc(N)cc2)cc1 | inactive | 
COc1ccc(N)cc1 | inactive | 
COCC(=O)N(c1c(C)cccc1C)C(C)C(=O)OC (stereo not given) | inactive | 
CCCCCCCCCCCCCCCCn1cc[n+](C)c1 | inactive | 
CCCCn1cc[n+](C)c1C | inactive | 
COP(=O)(OC)C(O)C(Cl)(Cl)Cl (stereo not given) | inactive | 
O=[N+]([O-])c1ccccc1O | inactive | 
O=C(O)c1nc(Cl)ccc1Cl | inactive | 
CCCC[n+]1ccccc1C | inactive | 
C[N+](C)(C)Cc1ccccc1 | inactive | 
CCC(=O)C(CC(C)N(C)C)(c1ccccc1)c1ccccc1 (stereo not given) | inactive | 
CC[N+]1(C)CCCC1 | inactive | 
CCn1cc[n+](C)c1C | inactive | 
CCCC[n+]1ccc(C)cc1 | inactive | 
CCC[N+]1(C)CCCCC1 | inactive | 
CCNc1nc(Cl)nc(NCC)n1 | inactive | 
O=c1nc(O)n(Cl)c(=O)n1Cl | inactive | 
CCC[N+]1(C)CCCC1 | inactive | 
COc1ccccc1N | inactive | 
COP(=O)(OC)OC=C(Cl)Cl | inactive | 

Structure (SMILES) | outcome | activation
CCCCCCCCCCCCn1cc[n+](C)c1 | inactive | 
C=CCOC(Cn1ccnc1)c1ccc(Cl)cc1Cl (stereo not given) | inactive | 
CCCCCCCCCCCCOS(=O)(=O)O | inactive | 
CCCC[n+]1cccc(C)c1 | inactive | 
CCCCCCCCCCn1cc[n+](C)c1 | inactive | 
Nc1ccc(-c2ccc(N)c(Cl)c2)cc1Cl |  | 3.97%
O=C(O)CC(O)(CC(=O)O)C(=O)O | inactive | 
C[C@]12CCC(=O)C=C1CC[C@@H]1[C@@H]2CC[C@]2(C)C(=O)CC[C@@H]12 | inactive | 
O=c1[nH]c(=O)n(Cl)c(=O)n1Cl | inactive | 
CCCCCCCCn1cc[n+](C)c1 | inactive | 
CCCCCCn1cc[n+](C)c1 | inactive | 
O=C(O)C(Cl)Cl | inactive | 
CCCC[N+]1(C)CCCCC1 | inactive | 
Oc1ccccc1-c1ccccc1 | inactive | 
Nc1ccc(Cl)cc1 | inactive | 
C1CCC(NC2CCCCC2)CC1 | inactive | 
CC(=O)[O][Hg][c]1ccccc1 | inactive | 
O=P1(N(CCCl)CCCl)NCCCO1 (stereo not given) | inactive | 
CCCn1cc[n+](C)c1 | inactive | 
Nc1ccccc1 | inactive | 
